Pf growth 96h – P. falciparum growth inhibition at 96 hours | P. falciparum luciferase reporter growth, 96 h | Potency, µM (top dose mostly 28.7 µM), for the others: top-dose activity change, negative = inhibition, hits mostly inhibitors | 320,000 compounds, 6.9% hits | AID 504834; note: % is set by controls: 0 for no effect and ±100 for the full control effect
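Compounds incubated with erythrocytes infected by luciferase-expressing P. falciparum (2% hematocrit, 0.05% parasitemia final) for 96 hours, 37 C in 5% CO2. Growth inhibition scored as decreased luciferase luminescence.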
Vaccinia Venus – inhibitors of vaccinia virus (Venus reporter); Potency, µM (top dose mostly 36.5 µM), for the others: top-dose activity change, negative = inhibition, hits mostly inhibitors; Vaccinia virus Venus reporter expression, fluorescence; 330,000 compounds, 0.46% hits; calls by dose curve; tested in A549 cells; note: % is set by controls: 0 for no effect and ±100 for the full control effect; nearly all actives have a fitted effect of over 30% in size
Vaccinia mCherry – inhibitors of vaccinia virus infection (mCherry reporter signal); Vaccinia virus mCherry reporter infection, fluorescence; 310,000 compounds, 0.63% hits; Potency, µM (titrated, usually from 36.5 µM), for the others: top-dose activity change, negative = inhibition, hits mostly inhibitors; calls by dose curve; tested in A549 cells; note: % is set by controls: 0 for no effect and ±100 for the full control effect; nearly all actives have a fitted effect of over 35% in size
HCV inh – HCV inhibition; Huh7.5.1 HCVcc-Cre infection, luciferase reporter, 44 h; 340,000 compounds, 3.4% hits; Potency, µM (titrated, usually from 41.8 µM), for the others: top-dose activity change, negative = inhibition, actives largely listed as inhibitors; note: % is set by controls: 0 for no effect and ±100 for the full control effect
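Cells seeded at 1,000/well and cultured 4 h, then compounds added followed by HCVcc-Cre virus (~0.5 moi). After 44 h further culture, luciferase substrate was added, plates held 15 min at room temperature, and luminescence read for 15 sec.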
NS1 inh – inhibitors of influenza NS1 protein function; Potency, µM (highest dose often 46.1 µM), inactives show at the top dose activity, positive = more growth; 270,000 compounds, 0.4% hits; calls by dose curve; note: actives are rising curves; nearly all actives have a fitted effect of over 50% in size
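In this qHTS, NS1 from influenza A is expressed in budding yeast, where it slows growth. Cells are switched from glucose to 2% galactose medium (pH 6.0, -URA), treated with compound, and growth recovery is read at OD600.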
Pf growth 48h – inhibits P. falciparum growth in the first generation, 48 h. Potency, µM (titrated, usually from 28.7 µM), inactives show at the highest dose activity change, negative = inhibition, most hits filed as inhibitors. P. falciparum luciferase growth in erythrocytes, 48 h. 310,000 compounds, 5.9% hits; note: % is set by controls: 0 for no effect and ±100 for the full control effect
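First compound was added to culture medium, then infected red cells at 0.1% parasitemia and 2% hematocrit (final). After incubation at 37 C under 5% CO2, luciferase detection reagent was dispensed and light output recorded.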
* marks the source's active call; other numbers are inactive results; i = inactive; ? = inconclusive; nt = not tested or not shown; [ ] = remark or other dose. A selection: hits, their analogues and other compounds. The true share with any hit is near 11%. Unless noted, calls come from the whole dose curve; as a rule, active = well fitted inhibition curve with a large enough effect; inconclusive = small, poorly fitted or top-dose-only effect, or another doubt; inactive = no such curve, though single readings can be large or run the other way. Potency is the fitted concentration of half-maximal effect.

SMILES	Pf growth 96h	Vaccinia Venus	Vaccinia mCherry	HCV inh	NS1 inh	Pf growth 48h
Cc1ccccc1NC(=O)c1cccc(C(F)(F)F)c1	44.6%	-9.9%	-13.1%	4.3%	1.8%	-2.1%
Cc1cccc(CSc2nnc(CCCCCNC(=O)OC(C)(C)C)o2)c1	-8.7%	1.0%	i	?	-31.9%	9.28µM*
CCCCN(CC)CCCNC(=O)c1cc2c(-c3ccc(OC)c(OC)c3)nn(C)c2s1	?	-27.1%	-7.4%	?	-1.2%	2.62µM*
c1ccc(-n2cnnc2SCc2cn3ccsc3n2)cc1	41.8%	nt	nt	15.6%	0.1%	40.9%
Cc1cc(NC(=O)c2cc(-c3cccnc3)nc3c(C)c(C)ccc23)no1	13.4%	-7.1%	nt	?	-81.7%	2.94µM*
CCCCNC(=O)CSc1nc2ccccc2c(=O)n1CC1COc2ccccc2O1 (stereo not given)	?	nt	nt	2.82µM*	11.0%	?
Cc1ccccc1C(=O)Nc1ccc(OCc2cc(=O)n3ccccc3n2)cc1	nt	-6.7%	-4.6%	nt	nt	nt
CCOC(=O)c1c(C)nc2sc3c(=O)n(-c4ccc(OC)cc4)nnc3c2c1-c1ccc(OC)cc1	?	-7.3%	nt	?	?	?
Cc1cc(Cl)ccc1NC(=O)C1CCCN1C(=O)c1cccs1 (stereo not given)	27.3%	-0.1%	i	3.6%	3.5%	-1.6%
O=C1NC(=O)N(c2ccc(Cl)cc2)C(=O)/C1=C/c1ccc2c(c1)CCN2Cc1ccccc1Cl	nt	-10.5%	i	23.0%	nt	nt
Cc1cc(C)nc(-n2nc(C)cc2NC(=O)CN2CCc3ccccc3C2)n1	-10.6%	-1.4%	-17.4%	-24.3%	-42.5%	4.15µM*
O=C(c1ccc2c(c1)OCCO2)C1CCN(C(=O)Nc2ccc(F)cc2)CC1	?	-26.8%	-6.0%	-29.9%	-0.8%	-25.8%
Cc1cccc(N(C(=O)c2ccco2)C(C(=O)NC2CCCC2)c2cccnc2)c1C (stereo not given)	20.8%	-8.6%	i	12.3%	3.6%	?
O=C(N/N=C/c1ccccc1)c1cc(=O)[nH]c2ccccc12	?	-11.0%	-7.6%	6.7%	-6.2%	0.1%
COC(=O)c1ccccc1NC1=C/C(=N\S(=O)(=O)c2cccs2)c2ccccc2C1=O	0.657µM*	?	?	8.91µM*	3.8%	nt
CCCCn1c(O)c(C=NC2CC3CCC2(C)C3(C)C)c(=O)[nH]c1=O (stereo not given)	?	-25.1%	-27.7%	-7.2%	-45.8%	10.4µM*
O=C(CCSc1ccccc1)NC1CCCCCC1	14.4%	-6.0%	-5.3%	-5.8%	-2.6%	28.7%
CCc1ccc2[nH]c(=O)c(C(c3nnnn3CC3CCCO3)N3CCCc4ccccc43)cc2c1 (stereo not given)	?	nt	nt	-5.9%	-28.5%	11.7µM*
C/C(Cl)=C\C[N+](C)(C)CC(=O)OCCc1ccccc1	-8.4%	nt	nt	12.1%	3.9%	5.6%
COc1ccc2[nH]c(=O)c(CN(Cc3ccc(C)cc3)Cc3nnnn3CC3CCCO3)cc2c1 (stereo not given)	8.28µM*	-23.0%	nt	5.7%	-17.8%	?
CCN1c2ccccc2-c2nc3ccccc3n2C1c1cccs1 (stereo not given)	3.7µM*	-7.8%	-8.8%	?	-47.2%	8.28µM*
CCC1CCc2c(sc3nc(SCC(=O)NCc4ccco4)n(-c4ccccc4)c(=O)c23)C1 (stereo not given)	-27.6%	10.9%	nt	-1.0%	9.8%	11.7µM*
Cc1cc2cc(C#N)c(NCCNC(=S)NCCCN3CCOCC3)nc2cc1C	222.9%	-29.7%	-28.9%	?	13.0%	13.1µM*
CC(C)Cn1c(N)c(C(=O)COC(=O)c2ccc(F)cc2)c(=O)n(C)c1=O	3.4%	-3.8%	i	?	nt	-3.7%
Cc1ccc(C)c2[nH]c(=O)c(CCNC(=O)c3ccc(S(=O)(=O)N4CCOCC4)cc3)cc12	?	-19.7%	-29.1%	-7.4%	-0.1%	?
Cc1ccc(NS(=O)(=O)c2cccc3cccnc23)c(Cl)c1	-12.4%	nt	nt	9.3%	-2.7%	-3.2%
CCOC(=O)C1=C(C)NC(=O)NC1c1cccnc1 (stereo not given)	?	-6.7%	nt	1.1%	15.2%	nt
Oc1ccc(Cl)cc1CN1CCN(Cc2ccccc2)CC1	nt	nt	nt	4.8%	-14.1%	1.47µM*
Cc1nc2ncccn2c1-c1csc(Nc2ccccc2)n1	5.9%	?	-23.5%	11.2µM*	-26.0%	3.29µM*
c1ccc(COc2ccc(Nc3ncnc4nc[nH]c34)cc2)cc1	?	-29.9%	7.08µM*	-22.3%	-10.0%	nt
